Out of some 220,000 compounds screened, about 770 (0.35%) were called active. Inconclusive results (about 15%) are left out. For the sample, actives were picked, then their nearest neighbours and some compounds at random. Values without a mark were called inactive. Rule as the data show it: active = binding response below about 49% or above about 150%; inconclusive = no clear call, values can overlap the other calls; inactive = in between.

The target in the assay is Guanine nucleotide-binding protein G(o) subunit alpha (Homo sapiens) (UniProt P09471). Kind of assay: compounds changing RGS7 association with Galphao – biochemical, multiplexed bead flow cytometry, primary screen (AID 1439).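 Also: fluorescent Galphao held in activated GDP-AlF4 state binding bead-coupled RGS7.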 As to conditions: at 10 µM, actives lie on both sides. For orientation: A flow cytometer gives signals particle by particle.
Sequence of Guanine nucleotide-binding protein G(o) subunit alpha (Homo sapiens) (P09471 whole entry, looked up): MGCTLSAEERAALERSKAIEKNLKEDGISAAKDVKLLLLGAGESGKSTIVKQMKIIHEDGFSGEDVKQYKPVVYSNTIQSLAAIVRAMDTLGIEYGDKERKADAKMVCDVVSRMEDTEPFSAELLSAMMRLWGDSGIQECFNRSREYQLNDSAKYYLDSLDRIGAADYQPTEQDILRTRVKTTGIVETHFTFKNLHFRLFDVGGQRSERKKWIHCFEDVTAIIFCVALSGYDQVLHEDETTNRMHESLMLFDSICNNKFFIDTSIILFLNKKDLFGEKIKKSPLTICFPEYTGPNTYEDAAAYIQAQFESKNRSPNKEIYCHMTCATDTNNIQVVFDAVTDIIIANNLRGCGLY
As to `O=S1(=O)CCC(NC(=S)SCc2ccccc2Br)C1` (stereo unspecified), the binding response (% of control) is 97.5%.

In the case of `Cc1cc(C)n(CC(O)CN(c2ccccc2)S(=O)(=O)c2ccc3ccccc3c2)n1` (stereo unspecified), the binding response (% of control) is 1.45% [inhibitor] (active).

With `C=CCn1c(=NC(=O)c2ccc(S(=O)(=O)N3CCCC3)cc2)sc2cc(NC(C)=O)ccc21`, the binding response (% of control) was 91.7%.

Regarding `C/C(=N\NC(=O)c1cccc(N2CCCC2=O)c1)c1ccc(N)cc1`, the binding response (% of control) is 102%.

For `CN(CC(=O)NC1CCCCC1)S(=O)(=O)c1cccc2cccnc12`, the binding response (% of control) was 241% (active).

In the case of `CC1=CC=CN2C1=NC(=O)CC2(C)C(=O)N(CC(=O)NC1CCCC1)c1ccccc1C` (stereo unspecified), the binding response (% of control) was 104%.

As for `CN1C(=O)/C(=C/c2ccc(C(=O)NC3CCCC3)cc2)Oc2ccccc21`, the binding response (% of control) was 98.8%.

As to `N#C/C(C(=S)Nc1ccccc1)=C1/NN=C(N2CCOCC2)N1c1ccccc1`, the binding response (% of control) is 97.6%.

As for `O=[N+]([O-])c1ccc2c(c1)C(N1CCOCC1)/C(=C/C1(O)CCCCC1)O2` (stereo unspecified), the binding response (% of control) was 100%.

For `O=C(CSc1ccc2nnc(-c3ccccc3)n2n1)N1CCCc2ccccc21`, the binding response (% of control) was 207% (active).

Regarding `O=C(Cc1c[nH]c2ccccc12)OCCOC(=O)Cc1c[nH]c2ccccc12`, the binding response (% of control) was 95%.

On to `Cc1cc(C)cc(N(C(C)C(=O)Nc2c(C)n(C)n(-c3ccccc3)c2=O)S(C)(=O)=O)c1` (stereo unspecified), for which the binding response (% of control) is 101%.

`C=CCn1c(=NC(=O)c2cccs2)sc2cc(NC(C)=O)ccc21`: the binding response (% of control) is 152% (active).

Consider `Cc1c(NC(=O)c2coc(=O)c(Br)c2)c(=O)n(-c2ccccc2)n1C`, for which the binding response (% of control) is 101%.

As to `O=C1NC2(CCCCCC2)C(=O)N1CCS(=O)(=O)Oc1ccccc1`, the binding response (% of control) was 97.1%.

As to `COCCN(CCOC)S(=O)(=O)c1ccc(/C(O)=C(\C#N)c2nc3ccccc3[nH]2)cc1`, the binding response (% of control) is 104%.

For `O=C(Nc1ccc(-n2ccnc2P(=O)(O)c2ccccc2)cc1)c1ccccc1Br`, the binding response (% of control) is 152% (active).

As for `COc1ccc(CC(=O)N/N=C(\C)c2ccccn2)cc1`, the binding response (% of control) was 93.4%.

As to `Cn1c(Cn2nnc3ccccc32)nnc1SCC(=O)c1ccccc1F`, the binding response (% of control) was 103%.

Take `COc1ccc2oc(=O)c(C(=O)N3CCCC3)cc2c1`: the binding response (% of control) was 101%.

On to `OCCC1CN(Cc2ccccc2-c2ccco2)CCN1Cc1ccsc1` (stereo unspecified), for which the binding response (% of control) is 95.9%.

With `O=C(CSc1nnc(-c2c[nH]c3ccccc23)o1)c1ccccc1`, the binding response (% of control) is 95.2%.

On to `Cc1ccccc1CS(=O)(=O)CC1(O)CCN(C(=O)c2cccc(C(F)(F)F)c2)CC1`, for which the binding response (% of control) was 157% (active).

For `COc1ccc(C2=NOC(COC(=O)c3ccc4ccccc4n3)C2)cc1` (stereo unspecified), the binding response (% of control) was 97%.

For `Clc1ccc(C2CC(c3cccs3)n3ncnc3N2)cc1Cl` (stereo unspecified), the binding response (% of control) is 99.3%.

Turning to `O=C(Nc1ccccc1Cl)c1ccccc1S(=O)(=O)c1ccccc1[N+](=O)[O-]`, the binding response (% of control) is 90.2%.

As for `Cc1ccccc1NC(=O)Cn1c(=O)n(CC2CCCO2)c(=O)c2ccccc21` (stereo unspecified), the binding response (% of control) was 106%.

For `Cc1ccc(S(=O)(=O)NCCc2nnc3ccc(SCc4cccnc4)nn23)cc1`, the binding response (% of control) is 95.6%.

For `OCC1(CCc2ccccc2)CCN(Cc2ccc3nsnc3c2)CC1`, the binding response (% of control) was 96.7%.

For the compound `CC(=O)c1ccc(NC(=O)C(C)N(C)CC(=O)Nc2ccccc2Cl)cc1` (stereo unspecified), the binding response (% of control) is 98.2%.

Regarding `Cc1ccc(N2C(=O)C(Cc3ccccc3)NC2=S)cc1` (stereo unspecified), the binding response (% of control) is 99%.

(Values after PubChem BioAssay AID1439 (NMMLSC, 2008).)
